Source: PubChem BioAssay (NCATS)
Records with an inconclusive call do not appear. Activity calls are given as the source filed them. Unless noted, the call rests on the fitted dose curve; in most records, active means well fitted curve in the direction sought with a large enough effect; inconclusive means small, poorly fitted or top-dose-only effect, or another doubt; inactive means no such curve, though single readings can be large; an effect the other way counts as inactive or inconclusive.

How the values were obtained:
[1] = qHTS profiling of the MIPE4 collection as inhibitors of Plasmodium falciparum (3D7) proliferation (AID 743344; call rule not given here;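 further: scaled between DMSO vehicle wells and 0.29 µM artemisinin as full inhibition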); settings: P. falciparum 3D7 in erythrocytes, SYBR Green DNA fluorescence, 72 h; at 28.5 µM unless noted
Summary of the method: (§1)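 Erythrocytes infected with P. falciparum (0.3% parasitemia, 2.5% hematocrit) incubated with compounds 72 h at 37 C, 5% CO2. Lysis with saponin/Triton buffer containing SYBR Green I, overnight at room temperature in the dark; DNA fluorescence (485/535 nm) normalised to 0.29 uM artemisinin and DMSO.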

[2] = qHTS profiling of the MIPE4 collection as inhibitors of Plasmodium falciparum (DD2) proliferation (AID 743345; call rule not given here); settings: P. falciparum Dd2 in erythrocytes, SYBR Green DNA, 72 h; at 28.5 µM unless noted
Summary of the method: as §1

[3] = qHTS profiling of the MIPE4 collection as inhibitors of Plasmodium falciparum (DD2) proliferation (Rep 2) (AID 743346; call rule not given here); settings: P. falciparum Dd2 in erythrocytes, SYBR Green DNA, 72 h; at 28.5 µM unless noted
Summary of the method: as §1

[4] = qHTS profiling of the MIPE4 collection as inhibitors of Plasmodium falciparum (HB3) proliferation (AID 743347; call rule not given here;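 further: plate controls were DMSO vehicle wells for no effect and artemisinin wells for full effect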); settings: P. falciparum HB3 in erythrocytes, SYBR Green DNA, 72 h; at 28.5 µM unless noted
Summary of the method: as §1

[5] = High-throughput drug toxicity screening in the BPDCN cell line Gen2.2 (AID 1224824; call rule not given here;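 further: cells exposed to compounds for 48 h before reading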); settings: Gen2.2 BPDCN cells; at 45.8 µM (top of the series) unless noted
Summary of the method: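 Readout is ATP luminescence from Gen2.2 cells after two days of drug exposure in serum-containing medium at 37 °C. Values express percent activity, with vehicle defining full signal and 9.2 uM bortezomib defining zero.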

[6] = High-throughput drug toxicity screening in the BPDCN cell line Cal-1 (AID 1224825); settings: Cal-1 BPDCN cell viability, qHTS; at 45.8 µM (top of the series) unless noted
Summary of the method: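 Exponentially growing Cal-1 cells, 500 per well in phenol red-free RPMI with 10% FBS, were exposed to compounds for 48 h at 37 °C, 5% CO2. Viability was read by CellTiter-Glo luminescence and normalised to DMSO (100%) and 9.2 uM bortezomib (0%).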

[7] = qHTS assay for measurement of the activity of small molecule inhibitors on Zika virus induced Caspase-3 activity in human astrocytoma cells (AID 1224859);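 further: plate controls were ZIKV-infected untreated cells for no effect and uninfected cells for full effect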
Summary of the method: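 Luminescence read-out (Caspase-Glo 3/7, 30 min RT) of caspase activity in SNB-19 cells infected 6 h with ZIKV, 2 FFU/cell, after 1 h compound pretreatment; % inhibition from induction normalised to uninfected (0%) and infected (100%) wells.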

[8] = qHTS Screen of the MIPE 4.0 Collection Against Ewings Sarcoma (RDES) (AID 1259252); further: nearly all actives have a fitted effect of over 35% in size; further: potency means the concentration at half of the fitted maximal effect
Summary of the method: (§2)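 Here, cells in 5% FBS RPMI were exposed for two days (48 h) to compound dilutions added four hours after plating. ATP-based CellTiter-Glo luminescence measured viability, normalized to vehicle and no-cell blanks.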

[9] = qHTS Screen of the MIPE 4.0 Collection Against Ewings Sarcoma (TC71) (AID 1259253); further: nearly all actives have a fitted effect of over 40% in size; further: potency means the concentration at half of the fitted maximal effect
Summary of the method: as §2

[10] = qHTS Screen of the MIPE 4.0 Collection Against Ewings Sarcoma (EW8) (AID 1259255); further: nearly all actives have a fitted effect of over 35% in size; further: potency means the concentration at half of the fitted maximal effect;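 on viability: 100% = DMSO-treated cells and 0% = medium-only wells without cells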
Summary of the method: as §2

[11] = qHTS assay for measurement of the activity of small molecule inhibitors on Zika virus induced Caspase-3 activity in human iPSC derived neural progenitor cells (hNPCs) (AID 1224857); further: % of control where 0% means no effect; nearly all actives have a fitted effect of over 65% in size
Summary of the method: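 hNPCs seeded 350 cells/well, cultured 16–20 h; compounds added 1 h before ZIKV (2 FFU/cell), 37 C 6 h. Caspase-Glo 3/7 luminescence after 30 min RT; % inhibition from induction scaled to uninfected (0%) and infected (100%) wells.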

[12] = molecular target: T1, Hexokinase-4 (Homo sapiens) + Glucokinase regulatory protein (Homo sapiens) (UniProt P35557+Q14397); test: qHTS assay for inhibitors of recombinant human GCK-GKRP interaction: Diaphorase-coupled assay (AID 743205)
Summary of the method: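 Signal derives from resorufin generated by diaphorase, linked to GCK turnover of glucose (5 mM) and ATP (0.4 mM). Enzyme complex was added after a 20-minute compound preincubation and monitored for 30 minutes.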

[13] = molecular target: T1, Hexokinase-4 (Homo sapiens) + Glucokinase regulatory protein (Homo sapiens); test: qHTS assay for inhibitors of recombinant human GCK-GKRP interaction: ADP-Glo assay (AID 743206);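 further: plate controls were DMSO plus enzyme for no effect and no enzyme for full effect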
Summary of the method: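 GST-GCK and FLAG-GKRP (15 nM each in the dispensed mix, with 2 uM S6P) react with 0.4 mM ATP and 5 mM glucose (final) in Hepes pH 7.6 for 60 min at room temperature. ADP is measured by ADP-Glo luminescence.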

[14] = molecular target: T1, Hexokinase-4 (Homo sapiens) + Glucokinase regulatory protein (Homo sapiens); test: qHTS assay for inhibitors of recombinant human GCK-GKRP interaction: HTRF assay (AID 743207);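 further: 0% = DMSO with GCK present and -100% = DMSO wells lacking GCK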
Summary of the method: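 Titration screening format: recombinant GST-GCK and FLAG-GKRP at 5 nM, S6P at 2 uM, labelled anti-tag antibodies, 60 min at RT, dual-wavelength HTRF readout.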

[15] = qHTS Assay for Identifying Gametocytocidal Compounds (AID 743244);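 further: on the % scale 0 is the no-effect control and ±100 the full control effect; actives lower the fluorescent signal which means gametocytes are killed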; settings: P. falciparum 3D7 stage III-V gametocytes, alamarBlue, 72 h; max response: stronger effect = lower value
Summary of the method: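 P. falciparum 3D7 stage III–V gametocytes (20,000 cells/well) were exposed to compounds for 72 h at 37 °C, 5% CO2. AlamarBlue was then added for 24 h; decreased resorufin fluorescence (Ex 525/Em 598 nm) indicated loss of viability.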

T1 sequence (P35557 whole entry, looked up): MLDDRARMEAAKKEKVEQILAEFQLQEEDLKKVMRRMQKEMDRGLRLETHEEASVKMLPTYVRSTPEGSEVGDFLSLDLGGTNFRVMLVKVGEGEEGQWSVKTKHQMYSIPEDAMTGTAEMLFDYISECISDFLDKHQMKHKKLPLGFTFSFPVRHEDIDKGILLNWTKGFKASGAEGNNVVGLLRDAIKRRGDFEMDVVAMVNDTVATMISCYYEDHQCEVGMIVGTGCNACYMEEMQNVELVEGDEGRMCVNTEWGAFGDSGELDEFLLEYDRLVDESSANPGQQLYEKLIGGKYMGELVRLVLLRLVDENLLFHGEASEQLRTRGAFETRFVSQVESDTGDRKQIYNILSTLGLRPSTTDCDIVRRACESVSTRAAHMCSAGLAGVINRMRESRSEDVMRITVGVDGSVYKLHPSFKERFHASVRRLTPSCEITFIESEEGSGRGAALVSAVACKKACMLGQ
T1 sequence (Q14397 whole entry, looked up): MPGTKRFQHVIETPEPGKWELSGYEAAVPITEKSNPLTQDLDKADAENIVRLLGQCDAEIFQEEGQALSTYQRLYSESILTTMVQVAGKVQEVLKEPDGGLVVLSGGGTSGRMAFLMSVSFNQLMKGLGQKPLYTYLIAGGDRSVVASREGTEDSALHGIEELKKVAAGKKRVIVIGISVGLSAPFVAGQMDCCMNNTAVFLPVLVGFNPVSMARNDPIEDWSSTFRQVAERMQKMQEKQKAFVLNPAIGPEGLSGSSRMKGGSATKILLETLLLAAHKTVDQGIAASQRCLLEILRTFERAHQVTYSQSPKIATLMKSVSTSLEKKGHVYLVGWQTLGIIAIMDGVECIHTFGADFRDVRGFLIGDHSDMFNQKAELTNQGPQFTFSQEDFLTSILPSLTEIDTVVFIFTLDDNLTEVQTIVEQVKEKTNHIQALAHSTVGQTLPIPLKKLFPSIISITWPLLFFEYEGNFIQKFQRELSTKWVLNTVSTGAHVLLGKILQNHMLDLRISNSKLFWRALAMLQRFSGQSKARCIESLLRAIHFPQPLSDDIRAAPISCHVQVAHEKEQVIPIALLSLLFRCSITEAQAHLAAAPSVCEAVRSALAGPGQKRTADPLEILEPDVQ

SMILES | parasite growth, % of DMSO control [1] [%] | parasite growth remaining, % of DMSO control (lower = more inhibition) [2] [%] | parasite growth, % of control (lower = inhibition) [3] [%] | growth, % of control [4] [%] | cell viability, % of control (lower = more cytotoxic) [5] [%] | viability (% of control) [6] [%] | Potency [7] | Potency [8] | Potency [9] | Potency [10] | Potency [11] | outcome [12] | outcome [13] | outcome [14] | max response [15]
C[C@H](NC(=O)C(C#N)=Cc1cccc(Br)n1)c1ccccc1 | 59.1 | 86.2 | 33.4 | 22 | 5.54 | 4.37 | inactive | 16.6 µM (active) | 20.9 µM (active) | 16.6 µM (active) |  |  |  |  | 
Oc1ccc([C@@H]2Oc3ccc(O)cc3[C@@H]3CCC[C@@H]32)cc1 | 43.6 | 90.8 | 47 | 81.1 | 90.8 | 14.4 | inactive | 18.7 µM (active) | 26.4 µM (active) |  |  |  |  |  | 
C#Cc1cccc(Nc2ncnc3cc(OCCOC)c(OCCO)cc23)c1 | 6.81 |  | 18.2 | 4.56 | 38.2 | 12.5 | inactive | 0.935 µM (active) | 18.7 µM (active) | 9.35 µM (active) |  |  |  |  | 
CC(=O)NCC(=O)N1[C@H]2CC[C@H]1c1cc(Nc3ncc(C(F)(F)F)c(NC4CCC4)n3)ccc12 | 8.18 | 15.3 | 12.7 | 6.85 | 2.71 |  | inactive | 5.26 µM (active) | 0.935 µM (active) | 0.0833 µM (active) | inactive |  |  |  | 
C[C@@H](Oc1ccc2[nH]nc(C=Cc3cnn(CCO)c3)c2c1)c1c(Cl)cncc1Cl | 5.43 |  | 16.4 | 5.78 | 8.4 |  | inactive | 3.32 µM (active) | 0.662 µM (active) | 0.418 µM (active) |  |  |  |  | 
COc1cc([C@@H]2c3cc4c(cc3[C@@H](O[C@@H]3O[C@@H]5CO[C@@H](c6cccs6)O[C@@H]5[C@H](O)[C@@H]3O)[C@H]3COC(=O)[C@H]23)OCO4)cc(OC)c1O | 5.39 | 8.04 | 9.32 | 5.8 | 27.7 |  | inactive | 0.264 µM (active) | 0.148 µM (active) | 0.0296 µM (active) | inactive |  |  |  | 
O=C(CN1C(=O)C2(CCCC2)NC[C@H]1c1cc(F)cc(F)c1)Nc1ccc2c(c1)C[C@@]1(C2)C(=O)Nc2ncccc21 | 26 |  | 26.1 | 40.3 | 124 |  | inactive | inactive | inactive | inactive | inactive |  |  |  | 
COc1ccc2cc([S+]([O-])Cc3ncc(C)c(OC)c3C)nc2c1 | 32.2 | 87.1 | 61.5 | 41.2 | 70.5 |  | inactive | inactive | inactive | inactive |  | inactive | inactive | inactive | 2.05% (inactive)
C=C(C)[C@@H]1CC[C@]2(C(=O)O)CC[C@]3(C)[C@H](CC[C@@H]4[C@@]5(C)CC[C@H](O)C(C)(C)[C@@H]5CC[C@]43C)[C@@H]12 |  | 20.6 |  |  | 61.6 |  | inactive | inactive | inactive | inactive | inactive |  |  |  | 
CC(=CC(=O)Nc1ccccc1C(=O)O)c1ccc2ccccc2c1 | 383 | 110 | 133 | 674 | 115 |  | inactive | 4.18 µM (active) | 13.2 µM (active) | 10.5 µM (active) | inactive |  |  |  | 
